Assay results as given in PubChem BioAssay AID1159580 (chemical genetic matrix, 2015).
Several values for one entry are separate records, joined by “and”; a condition that tells them apart may be missing. Equal values may be shown once. Hit rate of the full screen: of about 5,500 compounds, about 2,000 (36%) were called active. Roughly 18% stayed inconclusive and do not appear here. Cut-off read from the data, not from the text of the source: active = normalized growth mostly below about 0.91 (no sharp cut-off); inconclusive = no clear call, values can overlap the other calls; inactive = mostly above about 0.92. Some of the results follow.

Assay: chemical genetic growth profiling, strain panel (AID 1159580);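 note: tested at 20 µM; growth read once vehicle control cultures reached saturation at 30 °C; 1 = growth at the plate median or of vehicle wells; lower values mean less growth of the strain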
Settings: S. cerevisiae deletion strains, growth OD

Measured: normalized growth

CC(=O)OCC(=O)[C@H]1CCC2C3CCC4=CC(=O)CC[C@]4(C)C3CC[C@@]21C (stereo partly drawn)
inactive: locus YAL021C, strain ccr4, stronger effect = lower value 0.94 | locus YAL026C, strain drs2, stronger effect = lower value 0.978 | locus YAL030W, strain snc1, stronger effect = lower value 0.979 | locus YBL061C, strain skt5, stronger effect = lower value 0.967 | locus YBR009C, strain hhf1, stronger effect = lower value 0.986 | locus YBR021W, strain FUR4, stronger effect = lower value 0.898 | locus YBR023C, strain chs3, stronger effect = lower value 0.94 | locus YBR171W, strain sec66, stronger effect = lower value 0.927 | locus YBR229C, strain ROT2, stronger effect = lower value 0.969 | locus YBR231C, strain swc5, stronger effect = lower value 1 | locus YBR279W, strain paf1, stronger effect = lower value 0.976 | locus YCL011C, strain gbp2, stronger effect = lower value 0.969 | locus YCL016C, strain dcc1, stronger effect = lower value 0.961 | locus YCL029C, strain bik1, stronger effect = lower value 0.957 | locus YCL061C, strain MRC1, stronger effect = lower value 0.984 | locus YCL069W, strain vba3, stronger effect = lower value 0.98 | locus YCR088W, strain abp1, stronger effect = lower value 0.972 | locus YDL005C, strain med2, stronger effect = lower value 0.964 | locus YDL035C, strain GPR1, stronger effect = lower value 0.86 | locus YDL040C, strain nat1, stronger effect = lower value 0.973 | locus YDL101C, strain DUN1, stronger effect = lower value 0.961 | locus YDL185W, strain tfp1, stronger effect = lower value 0.949 | locus YDL192W, strain arf1, stronger effect = lower value 0.935 | locus YDR001C, strain nth1, stronger effect = lower value 0.972 | locus YDR069C, strain doa4, stronger effect = lower value 0.967 | locus YDR101C, strain arx1, stronger effect = lower value 0.954 | locus YDR137W, strain rgp1, stronger effect = lower value 1.11 | locus YDR159W, strain sac3, stronger effect = lower value 0.885 | locus YDR195W, strain ref2 1.07 | locus YDR297W, strain sur2, stronger effect = lower value 0.975 | locus YDR318W, strain mcm21, stronger effect = lower value 0.929 | locus YDR334W, strain swr1, stronger effect = lower value 0.971 | locus YDR335W, strain msn5, stronger effect = lower value 0.988 | locus YDR388W, stronger effect = lower value 0.94 | locus YEL003W, strain gim4, stronger effect = lower value 0.994 | locus YEL037C, strain rad23, stronger effect = lower value 0.977 | locus YEL061C, strain CIN8 (second series), stronger effect = lower value 0.977 | locus YEL061C, strain CIN8, stronger effect = lower value 0.944 | locus YER015W, strain faa2, stronger effect = lower value 0.969 | locus YER016W, strain bim1, stronger effect = lower value 0.962 | locus YER110C, stronger effect = lower value 0.943 | locus YER111C, strain swi4, stronger effect = lower value 0.971 | locus YFR010W, strain ubp6, stronger effect = lower value 0.994 | locus YGL078C, strain dbp3, stronger effect = lower value 0.961 | locus YGL086W, strain mad1, stronger effect = lower value 0.934 | locus YGL167C, strain pmr1, stronger effect = lower value 0.951 | locus YGL173C, strain kem1, stronger effect = lower value 0.948 | locus YGL227W, strain vid30, stronger effect = lower value 0.992 | locus YGL240W, strain doc1, stronger effect = lower value 0.95 | locus YGL248W, strain PDE1, stronger effect = lower value 0.927 | locus YGL253W, strain hxk2, stronger effect = lower value 0.919 | locus YHR013C, strain ard1, stronger effect = lower value 0.997 | locus YHR027C, strain rpn1, stronger effect = lower value 0.996 | locus YHR030C, strain SLT2, stronger effect = lower value 0.944 and 1.02 | locus YHR079C, strain IRE1 (second series), stronger effect = lower value 0.956 | locus YHR079C, strain IRE1, stronger effect = lower value 1.02 | locus YHR094C, strain hxt1, stronger effect = lower value 0.956 | locus YHR129C, strain ARP1, stronger effect = lower value 0.944 | locus YHR142W, strain chs7, stronger effect = lower value 0.944 | locus YHR200W, strain rpn10, stronger effect = lower value 0.924 | locus YIL073C, strain SPO22, stronger effect = lower value 0.828 | locus YIL125W, strain kgd1, stronger effect = lower value 0.955 | locus YJL092W, strain hpr5, stronger effect = lower value 0.976 | locus YJL095W, strain BCK1 (second series), stronger effect = lower value 0.965 | locus YJL115W, strain asf1, stronger effect = lower value 0.984 | locus YJL129C, strain trk1, stronger effect = lower value 0.931 | locus YJL134W, strain LCB3, stronger effect = lower value 0.976 | locus YJL154C, strain vps35, stronger effect = lower value 0.98 | locus YJL164C, strain tpk1, stronger effect = lower value 0.978 | locus YJL166W, strain qcr8, stronger effect = lower value 0.989 | locus YJL168C, strain set2, stronger effect = lower value 0.96 | locus YJL187C, strain SWE1 (second series), stronger effect = lower value 0.935 | locus YJR066W, strain TOR1, stronger effect = lower value 0.956 | locus YKL009W, strain mrt4, stronger effect = lower value 0.909 | locus YKL068W, stronger effect = lower value 0.956 | locus YKL085W, strain MDH1 (second series), stronger effect = lower value 0.934 | locus YKL085W, strain MDH1, stronger effect = lower value 0.934 | locus YKL160W, strain elf1, stronger effect = lower value 0.964 | locus YKR026C, strain gcn3, stronger effect = lower value 0.977 | locus YKR091W, strain srl3, stronger effect = lower value 0.98 | locus YLL001W, strain dnm1, stronger effect = lower value 0.985 | locus YLL026W, stronger effect = lower value 0.992 | locus YLL041C, strain sdh2, stronger effect = lower value 0.986 | locus YLR027C, strain aat2, stronger effect = lower value 0.97 | locus YLR039C, strain RIC1, stronger effect = lower value 0.772 | locus YLR058C, strain SHM2, stronger effect = lower value 0.942 | locus YLR102C, strain apc9, stronger effect = lower value 0.956 | locus YLR113W, strain HOG1, stronger effect = lower value 0.951 | locus YLR221C, strain rsa3, stronger effect = lower value 0.972 | locus YLR258W, strain gsy2, stronger effect = lower value 0.958 | locus YLR262C, strain YPT6 (second series), stronger effect = lower value 1.04 | locus YLR262C, strain YPT6, stronger effect = lower value 0.754 | locus YLR268W, strain sec22, stronger effect = lower value 0.919 | locus YLR320W, strain mms22, stronger effect = lower value 0.881 | locus YLR342W, strain FKS1, stronger effect = lower value 0.926 | locus YLR357W, strain rsc2, stronger effect = lower value 1.02 | locus YLR370C, strain arc18, stronger effect = lower value 0.958 | locus YLR371W, strain rom2, stronger effect = lower value 0.966 | locus YLR384C, strain iki3, stronger effect = lower value 0.987 | locus YML016C, strain PPZ1, stronger effect = lower value 0.962 | locus YML120C, strain ndi1, stronger effect = lower value 0.979 | locus YML124C, strain tub3, stronger effect = lower value 0.938 | locus YMR058W, strain fet3, stronger effect = lower value 0.959 | locus YMR078C, strain ctf18, stronger effect = lower value 0.923 | locus YMR125W, strain sto1, stronger effect = lower value 0.986 | locus YMR129W, stronger effect = lower value 0.985 | locus YMR205C, strain PFK2, stronger effect = lower value 0.909 | locus YMR223W, strain ubp8, stronger effect = lower value 0.905 | locus YMR231W, strain pep5, stronger effect = lower value 0.988 | locus YMR307W, strain GAS1, stronger effect = lower value 0.744 | locus YNL067W, strain RPL9B, stronger effect = lower value 0.965 | locus YNL071W, strain lat1, stronger effect = lower value 0.923 | locus YNL153C, strain GIM3, stronger effect = lower value 0.962 | locus YNL183C, strain NPR1, stronger effect = lower value 0.961 | locus YNL209W, strain ssb2, stronger effect = lower value 0.979 | locus YNL233W, strain BNI4, stronger effect = lower value 0.871 | locus YNL248C, strain rpa49, stronger effect = lower value 0.945 | locus YNL250W, strain rad50, stronger effect = lower value 0.978 | locus YNL271C, strain bni1, stronger effect = lower value 0.938 | locus YNL322C, strain KRE1 (second series), stronger effect = lower value 0.951 | locus YNR049C, strain mso1, stronger effect = lower value 0.989 | locus YNR052C, strain pop2, stronger effect = lower value 0.986 | locus YOL012C, strain htz1 1.17 | locus YOR001W, strain rrp6, stronger effect = lower value 0.999 | locus YOR061W, strain CKA2, stronger effect = lower value 0.943 | locus YOR069W, strain VPS5, stronger effect = lower value 0.983 | locus YOR070C, strain gyp1, stronger effect = lower value 0.974 | locus YOR080W, strain dia2, stronger effect = lower value 0.987 | locus YOR083W, strain WHI5, stronger effect = lower value 0.9 | locus YOR106W, strain vam3, stronger effect = lower value 0.941 | locus YOR136W, strain idh2, stronger effect = lower value 0.965 | locus YOR231W, strain MKK1, stronger effect = lower value 0.983 | locus YOR265W, strain rbl2, stronger effect = lower value 0.98 | locus YOR290C, strain snf2, stronger effect = lower value 0.961 | locus YOR316C, strain cot1, stronger effect = lower value 0.947 | locus YPL051W, strain arl3, stronger effect = lower value 0.968 | locus YPL055C, strain LGE1, stronger effect = lower value 0.861 | locus YPL078C, strain atp4, stronger effect = lower value 0.903 | locus YPL106C, strain sse1, stronger effect = lower value 1.04 | locus YPL240C, strain hsp82, stronger effect = lower value 0.982 | locus YPL241C, strain CIN2, stronger effect = lower value 0.963 | locus YPL256C, strain CLN2, stronger effect = lower value 1.01 | locus YPR119W, strain clb2, stronger effect = lower value 0.948 | locus YPR141C, strain kar3, stronger effect = lower value 0.954 | locus YPR163C, strain tif3, stronger effect = lower value 0.916 | strain wtn01, stronger effect = lower value 0.949
active: locus YAL013W, strain DEP1, stronger effect = lower value 0.886 | locus YDL074C, strain BRE1, stronger effect = lower value 0.777 | locus YDL134C, strain PPH21, stronger effect = lower value 0.826 | locus YDR162C, strain NBP2, stronger effect = lower value 0.78 | locus YDR392W, strain spt3, stronger effect = lower value 0.56 | locus YDR502C, strain sam2, stronger effect = lower value 0.899 | locus YER155C, strain BEM2 (second series), stronger effect = lower value 0.835 | locus YER155C, strain BEM2, stronger effect = lower value 0.92 | locus YER167W, strain BCK2, stronger effect = lower value 0.829 | locus YGR135W, strain pre9, stronger effect = lower value 0.84 | locus YGR252W, strain gcn5, stronger effect = lower value 0.72 | locus YIL066C, strain RNR3, stronger effect = lower value 0.809 | locus YIR030C, strain dcg1, stronger effect = lower value 0.927 | locus YJR043C, strain POL32, stronger effect = lower value 0.797 | locus YKR001C, strain vps1, stronger effect = lower value 0.777 | locus YLR330W, strain CHS5, stronger effect = lower value 0.864 | locus YLR342W, strain FKS1 (second series), stronger effect = lower value 0.726 | locus YLR418C, strain cdc73, stronger effect = lower value 0.691 | locus YML032C, strain rad52, stronger effect = lower value 0.896 | locus YNL298W, strain CLA4, stronger effect = lower value 0.893 | locus YNL307C, strain MCK1, stronger effect = lower value 0.596 | locus YOL147C, strain pex11, stronger effect = lower value 0.93 | locus YOR144C, strain elg1, stronger effect = lower value 0.929 | locus YOR184W, strain ser1, stronger effect = lower value 0.759 | locus YOR270C, strain vph1, stronger effect = lower value 0.734 | locus YPR167C, strain met16, stronger effect = lower value 0.921
0.752 (active) and 0.988 (inactive): locus YJL095W, strain BCK1, stronger effect = lower value
